Laboratory results as given in the supplement of paper PMC9433436.
± gives the standard deviation of the averaged measurements. The full ranking holds about 4,100 sequences; the median of “relative kcat/Km (krel) vs genomic leader AAAGAU” is about 1.7, and the highest 2% start at about 6.5. Many of the other results were omitted from the sample, so the highest values are more common in it than they were.

Target: T1, E. coli RNase P holoenzyme (M1 P RNA + rnpA protein) (UniProt P0A7Y8)
T1 sequence: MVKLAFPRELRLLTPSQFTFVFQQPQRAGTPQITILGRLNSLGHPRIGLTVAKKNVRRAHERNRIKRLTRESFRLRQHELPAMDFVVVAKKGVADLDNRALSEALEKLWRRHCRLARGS
Test: relative kcat/Km (krel) vs genomic leader AAAGAU (relative (reference leader = 1)); higher = faster RNase P cleavage
In short: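 Under multiple-turnover conditions at 37 °C, a precursor tRNA-Met pool randomized at leader positions −6 to −1 was processed by E. coli RNase P holoenzyme (P RNA plus C5 protein) in 50 mM Tris-HCl pH 8, 100 mM NaCl, 17.5 mM MgCl2. The remaining precursor was gel-purified at ~5–30% conversion, then converted to cDNA libraries and Illumina-sequenced. Relative kcat/Km (krel) came from read ratios by internal competition kinetics, normalised to the genomic leader, with two technical replicates averaged.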

[1] = fraction of substrate reacted: ~9-10% (9.79% repeat 1, 9.1% repeat 2)
[2] = fraction of substrate reacted: ~13-16% (15.68% repeat 1, 13.17% repeat 2)
[3] = fraction of substrate reacted: ~26-29% (28.66% repeat 1, 26.4% repeat 2)

| Sequence | relative kcat/Km [1] | relative kcat/Km [2] | relative kcat/Km [3] |
| --- | --- | --- | --- |
| CGGGCA | 1.28 ± 0.55 | 0.965 ± 0.75 | 0.825 ± 0.17 |
| TGACTT | 1.97 ± 0.23 | 2.77 ± 0.65 | 3.33 ± 1.3 |
| GAGAAA | 2.38 ± 1.1 | 3.13 ± 0.99 | 3.4 ± 0.98 |
| GTCATG |  | 1.48 ± 0.37 | 3.5 ± 0.91 |
| TATTAA | 4.01 ± 2.3 | 5.12 ± 0.072 | 6.96 ± 2.6 |
| TACCAG | 2.73 ± 1.4 | 2.64 ± 1.1 | 4.81 ± 1.2 |
| GGGCTT |  |  | 0.481 ± 0.22 |
| TAAGCC | 2.57 ± 0.66 | 2.16 ± 0.87 | 1.67 ± 0.62 |
| ATCTAA | 4.39 ± 1.5 | 5.55 ± 1.1 | 8.58 ± 3.4 |
